Laboratory results from PubChem BioAssay.

System: not listed separately
Assay: probe aLefty2 binding to arrayed compounds – biochemical, biotinylated probe, 635/667 nm fluorescence, primary screen (AID 1094);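 further: score merges spot fluorescence near 667 nm with spot signal-to-noise ratio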
Details: small-molecule microarray, higher = more signal

Question: Which composite z-score does the source give for `CC(C)CNC(=O)[C@@H]1c2ccccc2C(=O)N(Cc2cc(C(F)(F)F)cc(C(F)(F)F)c2)[C@H]1c1ccc(CO)cc1` here?
Answer: 0.104

Question: For `[N-]=[N+]=NCc1ccccc1[C@@H]1OC(c2ccc(OCCCO)cc2)=N[C@]1(Cc1ccccc1)C(=O)N1CCCCC1`, which composite z-score is on record?
Answer: 0.332

Question: With `CC(=O)C1=CCC(c2ccccc2)N(S(=O)(=O)c2ccc(C)cc2)C1` (centres undefined) as the compound, how does the composite z-score read?
Answer: -0.0118

System: Noggin (protein binding on small-molecule microarray)
Assay: small molecules binding Noggin protein – biochemical, 635/667 nm fluorescence, primary screen (AID 1095);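 further: score merges 667 nm feature fluorescence with signal to noise over triplicate slides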
Details: 635 nm fluorescence, higher = more signal

Question: With `C=CCOC(=O)[C@H]1[C@@H]2C(=O)O[C@@H](c3ccccc3)[C@@H](c3ccccc3)N2[C@@H](c2ccc(OCCOC(=O)[C@@H]3C[C@@H]4C(=O)N5CCC[C@H]5C(=O)N4[C@@H]3c3ccc(O)cc3)cc2)[C@]12C(=O)Nc1ccccc12` as the compound, how does the composite z-score read?
Answer: 1.15

Question: Which composite z-score does the source give for `CC(C)OC(=O)CC(=O)CC(O)c1ccc(C#N)cc1` (centres undefined) here?
Answer: -0.263

Question: For `O=C(OCCF)C1=CCC(c2cccc(Cl)c2)O1` (centres undefined), which composite z-score is on record?
Answer: 0.207

Question: For `[N-]=[N+]=NCc1ccccc1[C@@H]1OC(c2ccc(OCCCO)cc2)=N[C@]1(Cc1ccccc1N=[N+]=[N-])C(=O)NCc1ccccc1`, which composite z-score is on record?
Answer: 0.646

Question: Which composite z-score does the source give for `COc1ccc(C(O)C2C=CC3C(=O)N(c4ccccc4)C(=O)C3N2Nc2ccc([N+](=O)[O-])cc2)cc1OCc1ccccc1` (centres undefined) here?
Answer: 0.322

Question: For `Cc1ccccc1C(O)C1C=CC2C(=O)N(C)C(=O)C2N1N1CCCCC1` (centres undefined), which composite z-score is on record?
Answer: 0.21

Question: Which composite z-score does the source give for `COCCOC(=O)N1C(=O)[C@@]2(c3cc(C#CCNC(N)=O)ccc31)[C@H](c1ccccc1OCCO)N1[C@H](c3ccccc3)[C@H](c3ccccc3)OC(=O)[C@H]1[C@@H]2C(N)=O` here?
Answer: 1.1

Question: Which composite z-score does the source give for `O=C1C2C=CC(C(O)c3cccs3)N(Nc3ccccc3F)C2C(=O)N1c1ccccc1` (centres undefined) here?
Answer: -0.226

Question: For `COC(=O)C1=CC(CCCO)=CC(C2CC2)N(Cc2sc3ccccc3c2Cl)C=C1C(=O)OC` (centres undefined), which composite z-score is on record?
Answer: 0.346

Question: With `COCCOC(=O)N1C(=O)[C@@]2(c3cc(C#Cc4ccc(OC)cc4)ccc31)[C@H](C(=O)N1CCN(c3ncccn3)CC1)[C@H]1C(=O)O[C@H](c3ccccc3)[C@H](c3ccccc3)N1[C@@H]2c1ccc(O)cc1` as the compound, how does the composite z-score read?
Answer: 0.587

Question: With `CN(C)C(=O)[C@]1(CCC(=O)OC(C)(C)C)N=C(c2ccc(OCCCO)cc2)O[C@@H]1c1ccccc1N=[N+]=[N-]` as the compound, how does the composite z-score read?
Answer: 0.245

Question: With `C=CCC(OC(C)=O)[C@@H]1[C@@H](N(Cc2cc3ccccc3o2)C(=O)c2ccc(C)cc2)c2cc(OCCCO)ccc2N1C(=O)c1ccc2ccccc2c1` (some centres undefined) as the compound, how does the composite z-score read?
Answer: 0.341

Question: Which composite z-score does the source give for `COC(=O)[C@@]1(Cc2ccc(OC)cc2)[C@H]2c3cc(C(=O)N4CCCC4)n(Cc4ccccn4)c3C[C@H]2CN1C(=O)c1ccccc1` here?
Answer: -0.404

Question: Which composite z-score does the source give for `Cc1ccc(S[C@]2(C(=O)NCc3ccccc3)CC(=O)N(Cc3ccccc3Cl)[C@@H]2c2ccc(CO)cc2I)cc1` here?
Answer: -1.07

Question: With `COc1ccc([Si](C)(C)[C@@H]2[C@@H](CCn3cc([C@H](O)c4ccccc4)nn3)O[C@]3(C(=O)N(Cc4cccc(N5CCOC5=O)c4)c4ccccc43)[C@H]2C)cc1` as the compound, how does the composite z-score read?
Answer: -0.89

Question: For `CCN(CC)c1ccc(N2CC=CC34O[C@@H]5/C=C\CCCOC(=O)C5[C@H]3C(=O)N(C(CO)C(C)C)[C@@H]4C2=O)cc1` (some centres undefined), which composite z-score is on record?
Answer: -0.708

Question: With `Cc1ccc(S[C@]2(C(=O)NC3CC3)CC(=O)N(Cc3ccccc3)[C@@H]2c2ccc(CO)cc2)cc1` as the compound, how does the composite z-score read?
Answer: -0.347

Question: For `O=C1OCCC/C=C\[C@H]2OC34C=CCN(Cn5nnc6ccccc65)C(=O)[C@H]3N(CCCCCO)C(=O)[C@@H]4C12` (some centres undefined), which composite z-score is on record?
Answer: -0.808

Question: With `CCN(CC)c1ccc(N2CC=CC34O[C@@H]5C=CCCOC(=O)C5[C@H]3C(=O)N(CCCCCO)[C@@H]4C2=O)cc1` (some centres undefined) as the compound, how does the composite z-score read?
Answer: -0.514

Question: For `O=C1O[C@@H](c2ccccc2)[C@@H](c2ccccc2)N2[C@@H](c3ccccc3OCCO)[C@]3(C(=O)Nc4ccc(C#CC5(O)CCCCCC5)cc43)[C@@H](C(=O)Nc3nc4ccccc4s3)[C@H]12`, which composite z-score is on record?
Answer: 1.33

Question: With `CCOC(=O)C1=C[C@@H](C(C)C)N(S(=O)(=O)c2ccc(C)cc2)[C@H]1c1ccc(C(C)C)cc1` as the compound, how does the composite z-score read?
Answer: 0.75

Question: Which composite z-score does the source give for `C=CCC(OC(C)=O)[C@@H]1[C@@H](N(Cc2cccc3ccccc23)C(=O)c2cccc3ccccc23)c2cc(OCCCO)ccc2N1C(=O)c1ccc2ccccc2n1` (some centres undefined) here?
Answer: 0.282

Question: With `[N-]=[N+]=NCc1ccccc1C[C@]1(C(=O)NCCN2CCOCC2)N=C(c2ccc(OCCCO)cc2)O[C@H]1c1ccccc1N=[N+]=[N-]` as the compound, how does the composite z-score read?
Answer: -0.0313

Question: For `CC1=C2[C@@H](CCc3ccccc3)OB(O)C[C@@H]2n2c(=O)n(-c3ccccc3)c(=O)n2C1`, which composite z-score is on record?
Answer: 0.416

Question: Which composite z-score does the source give for `COc1cc2c(cc1OC)CN(C(=O)[C@@H]1[C@H]3C(=O)O[C@H](c4ccccc4)[C@H](c4ccccc4)N3[C@H](c3ccccc3OCCO)[C@@]13C(=O)Nc1ccc(C#CCNC(N)=O)cc13)CC2` here?
Answer: 1.09

Question: For `C=C[C@H](C)[C@@H](O)c1ccc(O)c2ccccc12`, which composite z-score is on record?
Answer: -0.0597

Question: For `O=C1O[C@H](c2ccccc2)[C@H](c2ccccc2)N2[C@H]1[C@@H](C(=O)O)[C@]1(C(=O)Nc3ccc(C#CC4(O)CCCCCC4)cc31)[C@H]2c1ccc(OCCO)cc1`, which composite z-score is on record?
Answer: -0.338

Question: Which composite z-score does the source give for `CC(=CC1CCCCC1)[C@@H](NC(=O)c1ccc(C(F)(F)F)cc1)c1ccc(-c2ccccc2)cc1` here?
Answer: 0.0323

Question: With `CN1C(=O)C2C(C1=O)C1C=C(CCCO)C2C(c2cccs2)N1C` (centres undefined) as the compound, how does the composite z-score read?
Answer: -0.4

Question: For `CC(C)NC(=O)[C@@]1(Cc2ccccc2I)c2ccccc2C(=O)N(Cc2ccccc2)[C@H]1c1ccc(CO)cc1`, which composite z-score is on record?
Answer: 1.04

Question: Which composite z-score does the source give for `C=C(COC)C(=O)CC[C@H](OC(C)=O)c1cccc(OCCO)c1` here?
Answer: 1.03

Question: With `[N-]=[N+]=NCc1ccccc1[C@H]1OC(c2ccc(OCCCO)cc2)=N[C@@]1(CCS(=O)(=O)c1ccccc1)C(=O)N1CCOCC1` as the compound, how does the composite z-score read?
Answer: 0.346

Question: With `COC(=O)[C@@]1(Cc2ccc(OC)cc2)[C@H]2c3cc(C(=O)N4CCCC4)n(CCc4c[nH]c5cc(F)ccc45)c3C[C@H]2CN1C(=O)c1ccccc1` as the compound, how does the composite z-score read?
Answer: 0.103

Question: For `CC(C)CNC(=O)[C@@H]1c2ccccc2C(=O)N(Cc2cc(C(F)(F)F)cc(C(F)(F)F)c2)[C@H]1c1ccc(CO)cc1`, which composite z-score is on record?
Answer: -0.96

Question: For `[N-]=[N+]=NCc1ccccc1[C@@H]1OC(c2ccc(OCCCO)cc2)=N[C@]1(Cc1ccccc1)C(=O)N1CCCCC1`, which composite z-score is on record?
Answer: 1.46

Question: For `CC(=O)C1=CCC(c2ccccc2)N(S(=O)(=O)c2ccc(C)cc2)C1` (centres undefined), which composite z-score is on record?
Answer: 0.229
